According to PubChem BioAssay (NCI):
Values joined by “and” are separate entries in the source; they are usually repeats but may differ in a detail not shown here. Equal entries are not always repeated. This is part of a sample that, as a whole, favours compounds with a hit. Of some 83,000 tested, about 20% had one in any assay.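 Results are percent growth after 48 hours of single-concentration exposure. 100 means growth as in untreated cells, lower positive values show inhibition; negative values down to -100 show cell death.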 Active and inactive are the calls of the source. Rule for the calls: active = growth percent below 10; inactive = the rest.

Key:
Assay in all cases: NCI-60 one-dose screen, 48 h (100 = growth as untreated, 0 = no growth, -100 = all killed)
Details in all cases: 10 µM unless noted
[1] = system: HCT-15 colon
[2] = system: HT29 colon
[3] = system: SNB-75 CNS
[4] = system: SNB-19 CNS
[5] = system: U251 CNS
[6] = system: PC-3 prostate
[7] = system: SK-MEL-5 melanoma
[8] = system: UACC-62 melanoma
[9] = system: SK-MEL-28 melanoma
[10] = system: SK-MEL-2 melanoma
[11] = system: EKVX NSCLC
[12] = system: SN12C renal
[13] = system: UO-31 renal
[14] = system: TK-10 renal
[15] = system: ACHN renal
[16] = system: CAKI-1 renal
[17] = system: A498 renal
[18] = system: CCRF-CEM leukemia
[19] = system: MOLT-4 leukemia
[20] = system: LOX IMVI melanoma

Compound	growth [1]	growth [2]	growth [3]	growth [4]	growth [5]	growth [6]	growth [7]	growth [8]	growth [9]	growth [10]	growth [11]	growth [12]	growth [13]	growth [14]	growth [15]	growth [16]	growth [17]	growth [18]	growth [19]	growth [20]
Nc1nc(N)c2nc(CNc3ccc(C(=O)NC(CCC(=O)O)C(=O)O)cc3)cnc2n1 (stereo not drawn)	27% (inactive) and 26% (inactive)	32.5% (inactive) and 18.5% (inactive)	64.3% (inactive) and 41.4% (inactive)	51% (inactive) and 44.4% (inactive)	37.9% (inactive) and 26.9% (inactive)	43.3% (inactive) and 26.6% (inactive)	24.6% (inactive) and 23.9% (inactive)	25.3% (inactive) and 24.3% (inactive)	67% (inactive) and 96.9% (inactive)	60.1% (inactive) and 58.9% (inactive)	72.9% (inactive) and 44.4% (inactive)	25.6% (inactive) and 14.7% (inactive)	13.6% (inactive) and 31.4% (inactive)	54% (inactive) and 48.1% (inactive)	19.4% (inactive)	25.9% (inactive) and 21.9% (inactive)	45.4% (inactive) and 85.7% (inactive)	22.6% (inactive) and 29.9% (inactive)	25.8% (inactive) and 31.5% (inactive)	–
CN(C)c1ccc(/C=N/N=C(\C#N)[S][Sn]([Cl])([c]2ccccc2)[c]2ccccc2)cc1	-30.6% (active)	19.2% (inactive)	–	89.6% (inactive)	57.3% (inactive)	68.6% (inactive)	37% (inactive)	34.7% (inactive)	-48.7% (active)	40.3% (inactive)	44% (inactive)	28.8% (inactive)	-0.649% (active)	-24.1% (active)	-51% (active)	46.4% (inactive)	–	-20.2% (active)	6.2% (active)	-92.8% (active)
CN=C(N)N/N=C(\C)c1ccc2c(c1)Cc1cc(/C(C)=N/NC(N)=NC)ccc1-2	2.4% (active)	-49.7% (active)	–	-43.6% (active)	-78.9% (active)	15.9% (inactive)	-89.9% (active)	-78.3% (active)	-64.7% (active)	-60.6% (active)	6.23% (active)	-49.4% (active)	6.24% (active)	-4.01% (active)	-49.9% (active)	23.4% (inactive)	-32.7% (active)	-3.32% (active)	-10.8% (active)	-49.3% (active)
N#CSCC(=O)c1ccc(Cl)cc1	18.1% (inactive)	-19.4% (active)	–	81.9% (inactive)	31.9% (inactive)	45.5% (inactive)	35.3% (inactive)	51.5% (inactive)	73.4% (inactive)	80.8% (inactive)	82.6% (inactive)	33.6% (inactive)	28.3% (inactive)	82.7% (inactive)	52% (inactive)	31.8% (inactive)	–	52.5% (inactive)	65.4% (inactive)	12.3% (inactive)
O=C(/C=C\c1cc(Br)ccc1O)/C=C/c1cc(Br)ccc1O	0% (active)	-54.2% (active)	–	-52.7% (active)	-82.6% (active)	-16% (active)	–	-67.5% (active)	-66.9% (active)	-63.1% (active)	8.88% (active)	-55.4% (active)	-72.9% (active)	-20% (active)	-59.8% (active)	-2.63% (active)	–	–	0.164% (active)	-95.6% (active)
O=C(Nc1ccccc1)Oc1c(Cl)c(Cl)c(Cl)c(Cl)c1Cl	102% (inactive) and 99.8% (inactive)	104% (inactive) and 96.6% (inactive)	93.1% (inactive) and 77.4% (inactive)	–	99% (inactive) and 100% (inactive)	95.6% (inactive) and 93.6% (inactive)	–	88.8% (inactive) and 89.5% (inactive)	119% (inactive) and 101% (inactive)	95.6% (inactive) and 101% (inactive)	97.7% (inactive) and 87.2% (inactive)	99.4% (inactive) and 92.7% (inactive)	73.9% (inactive) and 83.2% (inactive)	100% (inactive)	99.1% (inactive) and 93.6% (inactive)	–	–	93.6% (inactive) and 101% (inactive)	90.8% (inactive) and 96.1% (inactive)	99% (inactive) and 93.1% (inactive)
O=C1c2ccccc2C(=O)c2sc(Nc3cccc(Cl)c3)nc21	-67.3% (active)	76.1% (inactive)	–	42.8% (inactive)	-47.3% (active)	3.03% (active)	–	-55.6% (active)	-78.1% (active)	-16% (active)	7.78% (active)	-71.3% (active)	-5.49% (active)	147% (inactive)	-52.8% (active)	–	79.3% (inactive)	8.52% (active)	-19.6% (active)	-69.1% (active)
NC(N)=N/N=C/c1ccc([N+](=O)[O-])o1	68.1% (inactive)	33.2% (inactive)	–	99.9% (inactive)	80.8% (inactive)	90% (inactive)	90.4% (inactive)	92.9% (inactive)	114% (inactive)	83.4% (inactive)	122% (inactive)	86.6% (inactive)	88.8% (inactive)	115% (inactive)	92.8% (inactive)	–	105% (inactive)	87.9% (inactive)	103% (inactive)	–
CCOC(=O)/C(=C\c1ccc(-c2ccccc2)cc1)C(C)=O	94.5% (inactive)	104% (inactive)	–	–	103% (inactive)	107% (inactive)	98.7% (inactive)	94.6% (inactive)	99.1% (inactive)	104% (inactive)	99.2% (inactive)	89.9% (inactive)	82.7% (inactive)	86.1% (inactive)	104% (inactive)	98.7% (inactive)	–	107% (inactive)	107% (inactive)	98.4% (inactive)
CCC1OC(OC)C=CC1=O (stereo not drawn)	109% (inactive)	113% (inactive)	–	91.5% (inactive)	113% (inactive)	97.1% (inactive)	103% (inactive)	85% (inactive)	106% (inactive)	129% (inactive)	89% (inactive)	94.7% (inactive)	93.4% (inactive)	110% (inactive)	113% (inactive)	–	–	94.5% (inactive)	103% (inactive)	103% (inactive)
COC(=O)Nc1nc2ccc(C(=O)c3ccccc3)cc2[nH]1	30.2% (inactive) and 14.1% (inactive) and 15.8% (inactive)	4% (active) and 5.13% (active) and 2.8% (active)	–	–	23.7% (inactive) and 19.9% (inactive) and 16.9% (inactive)	30.5% (inactive) and 18.6% (inactive) and 16.7% (inactive)	–	47.8% (inactive) and 31.1% (inactive) and 37.4% (inactive)	48.9% (inactive) and 61.5% (inactive) and 55.6% (inactive)	44.1% (inactive) and 45.4% (inactive) and -21.7% (active)	60.4% (inactive) and 39% (inactive) and 21.6% (inactive)	54.9% (inactive) and 28.7% (inactive) and 58.1% (inactive)	48% (inactive) and 38.3% (inactive) and 25.3% (inactive)	65% (inactive) and 75.9% (inactive) and 44.6% (inactive)	48.3% (inactive) and 54.2% (inactive)	48.8% (inactive) and 27.1% (inactive) and 15% (inactive)	13.9% (inactive) and 14.6% (inactive) and -12.2% (active)	15.7% (inactive) and -14.1% (active) and 1.15% (active)	19.3% (inactive) and 7.52% (active) and 7.55% (active)	–
CCCCCCCCCCCCCCCC[N+](C)(CCO)Cc1cnc[nH]1 (stereo not drawn)	23.5% (inactive)	-58.8% (active)	–	–	-86.5% (active)	-37.5% (active)	–	-76.4% (active)	-43.2% (active)	-78.5% (active)	38.1% (inactive)	-4.78% (active)	27.6% (inactive)	-35.1% (active)	3.11% (active)	40.9% (inactive)	-5.4% (active)	–	-77.2% (active)	–
CCCCCC(CCCCC)C(=O)O	98.2% (inactive)	105% (inactive)	89.9% (inactive)	–	85.5% (inactive)	87.6% (inactive)	–	94.4% (inactive)	111% (inactive)	99.2% (inactive)	116% (inactive)	98.8% (inactive)	87.6% (inactive)	101% (inactive)	109% (inactive)	–	103% (inactive)	83.8% (inactive)	96.1% (inactive)	110% (inactive)
Nc1nc(N)c2c(ccc3c2ccn3Cc2cccc([N+](=O)[O-])c2)n1	-84.6% (active)	-60% (active)	–	-92.2% (active)	-87.9% (active)	-54.1% (active)	–	-94.8% (active)	-97.1% (active)	-92% (active)	-93.8% (active)	-83.6% (active)	-95.5% (active)	-92.4% (active)	-97% (active)	-96.1% (active)	–	24% (inactive)	46.2% (inactive)	-83.4% (active)
Nc1ccc(SSc2ccc(N)cc2)cc1	88.6% (inactive)	112% (inactive)	–	109% (inactive)	76% (inactive)	84.8% (inactive)	89.6% (inactive)	91.1% (inactive)	114% (inactive)	91.6% (inactive)	106% (inactive)	101% (inactive)	73.6% (inactive)	111% (inactive)	93.5% (inactive)	98.5% (inactive)	103% (inactive)	106% (inactive)	96.1% (inactive)	79.6% (inactive)
